Compound activity: PubChem, National Center for Advancing Translational Sciences (NCATS)
HT1080-NT tox – kills 2HG-producing HT-1080-NT fibrosarcoma cells | HT-1080-NT fibrosarcoma viability, CellTiter-Glo ATP luminescence, 48 h | Potency, µM (titrated, usually from 46.1 µM), for inactives: at the top dose activity, negative = less viability, hits mostly cytotoxic | AID 686970 | 360,000 compounds, 1.6% hits;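 note: NT is the 2HG producing partner of a matched IDH1 knockdown line; potency is the fitted concentration of half-maximal effect; 0% = DMSO-treated cells and -100% = media-only wells without cells; nearly all actives have a fitted effect of over 55% in size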
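HT-1080-NT fibrosarcoma cells (2HG-overproducing), 750 cells/well in RPMI with 5% FBS, dosed after 2 h and incubated 48 h at 37C. CellTiter-Glo luminescence normalized to DMSO and no-cell wells; concentration-response curves fitted and classed.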
HT1080 IDH1KD tx – HT-1080 IDH1 knockdown cell toxicity (counter line); HT-1080 IDH1 knockdown viability, ATP luminescence, 48 h; 360,000 compounds, 2% hits; Potency, µM (doses to about 46.1 µM), for the others: at the top dose activity, negative = toxicity, most hits filed as cytotoxic;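 note: potency is the fitted concentration of half-maximal effect; 0% = DMSO wells and -100% = cell-free medium wells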
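Viability of IDH1-knockdown HT-1080 fibrosarcoma cells was assessed by CellTiter-Glo after 48 h at 37 °C with titrated compound; concentration-effect curves were classified by fit quality and response size.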
TDP1 cell CPT – growth inhibition of DT40 Tdp1-/-;hTDP1 cells with camptothecin (screen for TDP1 inhibitors); chicken DT40 Tdp1-/-;hTDP1 cells + 20 nM CPT, ATP luminescence, 48 h; Potency, µM (doses to about 46.2 µM), for inactives: at the highest dose activity change, negative = growth inhibition, usual class: inhibitors; 420,000 compounds, 12% hits; AID 686979; note: potency is the fitted concentration of half-maximal effect; nearly all actives have a fitted effect of over 55% in size
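Cell growth measured by CellTiter-Glo luminescence after a minimum 48 h, 37 C compound exposure with 20 nM CPT in Tdp1-knockout DT40 cells stably expressing hTDP1, seeded 400/well; qHTS titration format.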
IL-1B inflam inh – blocks inflammasome-driven IL-1 beta release; 360,000 compounds, 4.7% hits; AID 743279; THP-1 LPS/ATP IL-1B secretion, AlphaLISA, 16 h; hits give low values; activity change, % at 57.5 µM; in the data active = activity change below about -50%; inconclusive = mostly about -30% to -49%
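Secreted IL-1B measured by AlphaLISA bead assay after 16 h compound exposure of THP-1 cells; compounds (final up to 57.5 uM) added 1 h before LPS (250 ng/mL) and ATP (1.25 mM) stimulation; lower signal means less secretion.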
DT40 TDP1 no CPT – qHTS for Inhibitors of human tyrosyl-DNA phosphodiesterase 1 (TDP1): qHTS in cells in absence of CPT; Potency, µM (doses to about 46.2 µM), inactives show at the highest dose activity change, negative = growth inhibition, most hits filed as inhibitors; 420,000 compounds, 15% hits; DT40 Tdp1-/- hTDP1 cells, no CPT, ATP luminescence, 48 h; AID 686978, 2013; note: potency is the fitted concentration of half-maximal effect; nearly all actives have a fitted effect of over 55% in size
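Growth of hTDP1-complemented DT40 Tdp1-knockout cells is measured by ATP luminescence after at least 48 hr compound exposure at 37 °C, with DMSO substituting for the 20 nM CPT used in the parallel screen.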
Numbers without * were called inactive. A selection: hits, their analogues and other compounds. The true share with any hit is near 19%. Unless noted, calls come from the whole dose curve; as a rule, active = well fitted curve in the direction sought with a large enough effect; inconclusive = small, poorly fitted or top-dose-only effect, or another doubt; inactive = no such curve, though single readings can be large; an effect the other way counts as inactive or inconclusive. Unless noted, % is set by controls: 0 for no effect and ±100 for the full control effect.

Results for Cc1cccc(C)c1NC(=O)C(c1cccs1)N(Cc1ccco1)C(=O)Cn1nnc2ccccc21 (configuration not stated) ?
HT1080-NT tox: 8.4%; HT1080 IDH1KD tx: 2.7%; TDP1 cell CPT: inconclusive; IL-1B inflam inh: -3.2; DT40 TDP1 no CPT: 10.3µM*

What do the screens show for `COc1ccc(N=C2C(=Nc3ccc(OC)cc3)N(c3ccc(OC)cc3)C(=S)N2c2ccccc2)cc1`?
HT1080-NT tox: inconclusive; HT1080 IDH1KD tx: 3.9%; TDP1 cell CPT: 20.6µM*; IL-1B inflam inh: -20.4; DT40 TDP1 no CPT: 18.4µM*

What do the screens show for `O=C(CCN1C(=O)C2C3C=CC(C4CC34)C2C1=O)Oc1ccc(Br)cc1` (configuration not stated)?
HT1080-NT tox: 2.3%; HT1080 IDH1KD tx: -1.8%; TDP1 cell CPT: 32.6%; IL-1B inflam inh: 21.0; DT40 TDP1 no CPT: -13.7%

What do the screens show for `O=C(CNc1cc(S(=O)(=O)N2CCOCC2)ccc1NCC1CCCO1)Nc1ccc(F)c(F)c1` (configuration not stated)?
HT1080-NT tox: 0.1%; HT1080 IDH1KD tx: -15.9%; TDP1 cell CPT: inconclusive; IL-1B inflam inh: -14.0; DT40 TDP1 no CPT: -26.6%

Results for CN(C)c1nc(=NCc2cccs2)ss1 ?
HT1080-NT tox: 8.8%; HT1080 IDH1KD tx: inconclusive; TDP1 cell CPT: 0.0259µM*; IL-1B inflam inh: -60.4*; DT40 TDP1 no CPT: 0.0291µM*

What do the screens show for `Cc1nc2c(-c3ccc(F)cc3)c(C)nn2c(C)c1CCC(=O)Nc1ccccc1`?
HT1080-NT tox: -16.3%; HT1080 IDH1KD tx: 0.2%; TDP1 cell CPT: inconclusive; IL-1B inflam inh: -12.3; DT40 TDP1 no CPT: inconclusive

Results for CC(=O)Nc1ccc(NC(=O)C2CC(=O)N(Cc3ccccc3)C2)cc1 (configuration not stated) ?
HT1080-NT tox: -12.1%; HT1080 IDH1KD tx: -7.0%; TDP1 cell CPT: -2.0%; IL-1B inflam inh: -23.7; DT40 TDP1 no CPT: 4.4%

How did Fc1ccc(Nc2ccnc(-c3ccoc3)n2)cc1 do in these assays?
TDP1 cell CPT: -22.3%; DT40 TDP1 no CPT: -4.1%

Results for Cc1ccc(-c2ccc(/C=C3\C(=O)ON=C3c3ccccc3)o2)c([N+](=O)[O-])c1 ?
HT1080-NT tox: inconclusive; HT1080 IDH1KD tx: -24.4%; TDP1 cell CPT: 8.2µM*; IL-1B inflam inh: -107.3*; DT40 TDP1 no CPT: 16.4µM*

Results for C[C@@H]1CN([C@@H](C)CO)C(=O)c2cccc(NS(=O)(=O)c3cccs3)c2O[C@H]1CN(C)Cc1ccc(C(F)(F)F)cc1 ?
HT1080-NT tox: -1.1%; HT1080 IDH1KD tx: -7.1%; TDP1 cell CPT: 16.4µM*; IL-1B inflam inh: -11.7; DT40 TDP1 no CPT: inconclusive

Results for O=C(O)c1cc(-c2ccc(/C=C3\NC(=O)N(c4ccc(Cl)cc4)C3=O)o2)ccc1Cl ?
HT1080-NT tox: 4.8%; HT1080 IDH1KD tx: 0.3%; TDP1 cell CPT: -6.9%; IL-1B inflam inh: -10.8; DT40 TDP1 no CPT: -11.0%

How did Cn1c(=O)c2c(nc(CN3CCN(Cc4ccccc4)CC3)n2Cc2ccc(F)cc2)n(C)c1=O do in these assays?
HT1080-NT tox: -28.3%; HT1080 IDH1KD tx: -0.1%; TDP1 cell CPT: inconclusive; IL-1B inflam inh: 16.4; DT40 TDP1 no CPT: inconclusive

What do the screens show for `Cc1ccc(-c2nnc(-c3ccccc3)c(N3CCOCC3)n2)cc1`?
HT1080-NT tox: 2.9%; HT1080 IDH1KD tx: 0.9%; TDP1 cell CPT: inconclusive; IL-1B inflam inh: 14.7; DT40 TDP1 no CPT: 16.4µM*

What do the screens show for `Cc1cc(C)nc(NC(=O)CSc2nccc(C)n2)n1`?
HT1080-NT tox: 4.6%; HT1080 IDH1KD tx: 29.8%; TDP1 cell CPT: -2.9%; IL-1B inflam inh: 6.1; DT40 TDP1 no CPT: -8.3%

What do the screens show for `CN(Cc1ccc(F)cc1)C(=O)C(Cc1ccccc1)NC(=O)c1ccccc1` (configuration not stated)?
HT1080-NT tox: -3.6%; HT1080 IDH1KD tx: 0.9%; TDP1 cell CPT: inconclusive; IL-1B inflam inh: -18.2; DT40 TDP1 no CPT: 18.4µM*

What do the screens show for `CN(C)S(=O)(=O)c1ccc2c(c1)N(CC(=O)NCc1ccc(F)cc1)C(=O)CS2`?
TDP1 cell CPT: -27.4%; DT40 TDP1 no CPT: -23.2%

How did Cc1c(C(=O)NCc2cccnc2)oc2ccc(S(=O)(=O)N3CC(C)CC(C)C3)cc12 (configuration not stated) do in these assays?
HT1080-NT tox: -20.1%; HT1080 IDH1KD tx: -11.4%; TDP1 cell CPT: inconclusive; IL-1B inflam inh: 36.3; DT40 TDP1 no CPT: -28.5%

Results for COc1cccc(C(N)c2nc(-c3csc4ccccc34)cs2)c1 (configuration not stated) ?
HT1080-NT tox: inconclusive; HT1080 IDH1KD tx: inconclusive; TDP1 cell CPT: 3.66µM*; IL-1B inflam inh: 74.1; DT40 TDP1 no CPT: 2.91µM*

What do the screens show for `COc1ccc2c(COC(=O)CNC(=O)C34CC5CC(CC(C5)C3)C4)cc(=O)oc2c1`?
HT1080-NT tox: 3.3%; HT1080 IDH1KD tx: 7.6%; TDP1 cell CPT: -8.4%; IL-1B inflam inh: 24.7; DT40 TDP1 no CPT: inconclusive

What do the screens show for `COc1ccccc1CCC(=O)OCC(=O)Nc1c(C)nn(-c2ccccc2)c1C`?
HT1080-NT tox: -0.3%; HT1080 IDH1KD tx: 0.3%; TDP1 cell CPT: -1.3%; IL-1B inflam inh: 13.9; DT40 TDP1 no CPT: -10.6%

Results for Cc1cccc(OCC(=O)Nc2cc(C)on2)c1 ?
HT1080-NT tox: 25.2%; HT1080 IDH1KD tx: 19.7%; TDP1 cell CPT: 3.0%; IL-1B inflam inh: 12.2; DT40 TDP1 no CPT: 17.7%

Results for O=C(CCSCc1ccc(Cl)cc1)NCc1cccs1 ?
HT1080-NT tox: 13.0%; HT1080 IDH1KD tx: 21.3%; TDP1 cell CPT: 24.4%; IL-1B inflam inh: 1.4; DT40 TDP1 no CPT: 5.8%

Results for COc1ccc(/C=C/C(=O)NCC(=O)N/N=C/c2cccs2)cc1 ?
HT1080-NT tox: 4.7%; HT1080 IDH1KD tx: 17.5%; TDP1 cell CPT: -19.0%; IL-1B inflam inh: -5.1; DT40 TDP1 no CPT: -21.4%

What do the screens show for `Cc1ccc(Cn2ccnc2SCC(=O)Nc2nc3ccccc3s2)cc1`?
TDP1 cell CPT: -18.5%; DT40 TDP1 no CPT: -14.1%

Results for CCN(CC)C(c1ccc(F)cc1)c1nnnn1C1CCCCC1 (configuration not stated) ?
HT1080-NT tox: 1.9%; HT1080 IDH1KD tx: 0.8%; TDP1 cell CPT: -7.6%; IL-1B inflam inh: 10.5; DT40 TDP1 no CPT: -4.2%

What do the screens show for `COCCOc1ccc(C(F)(F)F)cc1NC(=O)COC(=O)c1cc([N+](=O)[O-])ccc1N1CCOCC1`?
HT1080-NT tox: -4.3%; HT1080 IDH1KD tx: 0.8%; TDP1 cell CPT: 14.6µM*; IL-1B inflam inh: -15.6; DT40 TDP1 no CPT: 23.1µM*
